Here are results for 55 compounds from ChEMBL document CHEMBL4513216, “Probing the Open Global Health Chemical Diversity Library for Multistage-Active Starting Points for Next-Generation Antimalarials” (ACS Infect Dis, 2020).

Hit rate of the full screen: of about 69,000 compounds, about 8,600 (12%) showed an effect of 50% or more. This excerpt belongs to a sample that is enriched for strong results.

This experiment relates to Plasmodium berghei. Description: Screen against P. berghei liver stage (PbLuc), transformed with Luciferase, at 10uM. It counts as functional, HepG2. The conditions noted are these: tested at 10 uM.
Consider `CCOCC1CN(C(=O)c2ccncc2)Cc2nn(C)cc21` (stereo not given), for which the INHIBITION was -46.9%.
As for `Cc1nc(COC[C@@H]2CCC[C@@]23CN(C)CCO3)cs1`, the INHIBITION is 48.6%.
As to `CSc1ccccc1C(=O)NCc1cc2n(n1)CCCN(CC(C)C)C2`, the INHIBITION worked out at 38.2%.
Turning to `CC1N(CC2CC2)C(=O)COC12CCN(C(=O)c1ccno1)CC2` (stereo not given), the INHIBITION was 11.3%.
Consider `O=C(NCc1cccnc1OCC(F)(F)F)N1CCOCC1`, for which the INHIBITION is recorded as 69.3%.
Consider `Cc1noc(C)c1-c1cncc(C2CCCN2Cc2cn(C)cn2)n1` (stereo not given), for which the INHIBITION is 26.8%.
Consider `Cc1cc(NCCN)nc(-c2ccccc2O)n1`, for which the INHIBITION stood at 17.7%.
For `c1cncc(COC[C@H]2CC[C@H]3[C@H](CCN3Cc3nccs3)O2)c1`, the INHIBITION is reported as 39.2%.
Turning to `CN(C)C(=O)C1CCN(C(=O)c2c[nH]c3cc(Cl)ccc23)CC1`, the INHIBITION was found to be -32.2%.
Take `CC(C)NCC1(COc2ccccc2)C[C@@H](O)[C@@H](O)C1` (stereo not given in full): the INHIBITION was determined as 38.3%.
Under `O=C(Nc1nnc(C(F)F)s1)NC(CCO)c1cccs1` (stereo not given) stands 13.8%.
Take `CC(C)N(C)C(=O)c1ccc(CNc2ccncc2Cl)cc1`: the INHIBITION worked out at 97.1%.
With `CCn1cc2c(n1)CN(S(=O)(=O)c1cn(C)cn1)CC2COC` (stereo not given) the figure was -18.5%; with `CCOc1ncccc1CNC(=O)Nc1ccccc1`, 31.3%; with `CCN1CCN(C(=O)c2ccc3c(c2)NC(=O)CN3)[C@H]2CS(=O)(=O)C[C@H]21`, 73%.
As to `CC(C)(C)OC(=O)NCCc1csc(N2CCCC2)n1`, the INHIBITION is recorded as 65.4%.
Consider `c1cnnc(N2CCCC(NCc3cccc4c3OCCO4)C2)c1` (stereo not given), for which the INHIBITION is given as -12.2%.
Take `Cc1ccc(OCCCNC(=O)Cc2nc3ncccn3n2)cc1`: the INHIBITION turned out to be 27.7%.
`NC(=O)COc1ccc(CN2CC[C@@]3(O)CCCC[C@H]3C2)cc1Cl`: the INHIBITION is listed as 16.8%.
For `CC(=O)NCC1CCN(C(=O)CCOc2ccc(C(C)C)cc2)CC1`, the INHIBITION turned out to be -39.35%.
Under `CN(C)c1ncc(-c2cccc(F)c2)c(C2CNCCO2)n1` (stereo not given) stands 8.72%.
For `Cc1nn(C)c2c(NCc3ccc(F)cc3)nc(C3CC3)nc12`, the INHIBITION was 56.9%.
Regarding `CN(Cc1ccc(F)cc1F)Cc1cc2c(cc1Br)OCCO2`, the INHIBITION was 52.6%.
For the compound `COCCc1noc(CN2CCCC2c2noc(C3CC3)n2)n1` (stereo not given), the INHIBITION is -14.1%.
Consider `O=C1COC2(CCN(Cc3cccs3)CC2)CN1c1cccnc1`, for which the INHIBITION came out at 10.7%.
In the case of `CCC(=O)Nc1c(C)nn(COc2cccc(F)c2)c1C`, the INHIBITION is listed as 26.7%.
In the case of `CCN(C)c1ncc2c(c1C(=O)O)CCN(C1CCOC1)C2` (stereo not given), the INHIBITION turned out to be 33.4%.
Regarding `COCCN1CCCC1(C)c1nc(C)cc(N)n1` (stereo not given), the INHIBITION stood at -3.94%.
Take `COCCN1CCN(Cc2cnc(C3(C)CCCCO3)nc2)CC1` (stereo not given): the INHIBITION was 3.25%.
With `Cc1c(CN2CCCC(C(=O)c3ccccc3)C2)cc(C#N)n1C` (stereo not given) the figure was 7.97%.
In the case of `Cc1ccc(-c2cc(C(=O)N(C)Cc3noc4c3CCCC4)[nH]n2)s1`, the INHIBITION is on record as -14.3%.
Regarding `CC(=O)N1CCO[C@@H]2CN(C(=O)NCc3ccccc3)CC[C@@H]2C1`, the INHIBITION was 51.2%.
Regarding `Cc1cccc(COC[C@H]2CC[C@H]3[C@H](CCN3Cc3ccco3)O2)n1`, the INHIBITION is 68.4%.
As for `Cc1ccc2nc(CNCCCOc3ccccc3)cc(O)c2c1` [UCSF924], the INHIBITION amounted to 75.7%.
Turning to `O=S(=O)(Nc1c(F)cccc1N1CCCC1)c1cncc(F)c1`, the INHIBITION is recorded as 27.6%.
As for `CCNC(=O)N1CCC2(C1)c1ccccc1S(=O)(=O)N2CCOC` (stereo not given), the INHIBITION is listed as -1.15%.
As for `CNC(=O)Cc1ccc(-n2ccnc2-c2ccc(C(=O)O)s2)cc1`, the INHIBITION amounted to 51.2%.
Regarding `CC(C)NCc1nc(-c2ccc3c(c2)OCO3)c[nH]1`, the INHIBITION amounted to -40.5%.
Under `CCCc1cc(=O)n(CC(=O)NC(C)C)c(-n2nc(C)cc2C)n1` stands 29.3%; under `CN(C)c1cc(NCc2cnc3n2CCN(CC2CC2)CC3)ncn1`, 17.2%; under `Cc1nc(CN2CCCn3c(nc(Cn4cncn4)cc3=O)C2)cs1`, 51.2%.
Under `Cc1ccccc1CN1CCN(c2ncnc3c2NC(=O)CN3)CC1` stands -4.76%; under `CS(=O)(=O)NC[C@]12COC[C@H]1CN(C(=O)C1CCCCC1)C2`, 13.6%; under `NC(=O)c1c(-c2ccc(Cl)cc2Cl)csc1NC(=O)CCC(=O)O`, 44.9%.
With `CCCn1nc2c(cc1=O)CN(CC(=O)Nc1ccncc1)CC2` the figure was 40.3%.
As to `Cc1n[nH]c(C)c1CCC(=O)N1CCC(O)(CN2CCN(C)CC2)C1` (stereo not given), the INHIBITION is listed as -15.15%.
Under `CN(C)CCNC(=O)c1ccccc1NC(=O)c1cc(Cl)ccc1Cl` stands 44.4%.
On to `Cc1cc(N(C)Cc2snnc2C)nc(-c2cccnc2)n1`, for which the INHIBITION is listed as -26.2%.
`CC(C)(C)c1ncc(C(=O)NCCNC(=O)c2ccco2)s1`: the INHIBITION was determined as -21.5%.
Under `Cc1ccc2c(cnn2CCC(=O)NCc2csc(C)n2)c1` stands 23.6%; under `Cc1cc2nc(SCC(=O)NC(C)C)n(Cc3ccco3)c(O)c-2n1`, 12.6%; under `O=C(CCn1cccn1)N1CCC(c2nnc(-c3ccccn3)o2)CC1`, 44.9%.
Take `COC1(CNC(=O)NCc2ccccc2)CCSC1` (stereo not given): the INHIBITION is on record as 18.7%.
As for `CCS(=O)(=O)N1CCC2(CN(c3ccsc3)C(=O)CN2C)C1` (stereo not given), the INHIBITION was 1.9%.
In the case of `CCn1c(C2CCCN(Cc3cc(C)cc(C)c3)C2)nn(C)c1=O` (stereo not given), the INHIBITION is recorded as -17.8%.
